Several values for one entry are separate records, joined by “and”; a condition that tells them apart may be missing. Equal values may be shown once. Out of some 5,500 compounds screened, about 2,000 (36%) were called active. Another 18% or so got no clear call; they are omitted. Rule as the data show it: active = normalized growth mostly below about 0.91 (no sharp cut-off); inconclusive = no clear call, values can overlap the other calls; inactive = mostly above about 0.92. Some of the results follow.
Assay: chemical genetic growth profiling, strain panel (AID 1159580);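 also: tested at 20 µM; growth read once vehicle control cultures reached saturation at 30 °C; 1 = growth at the plate median or of vehicle wells; lower values mean less growth of the strain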
Settings: growth OD

Measured: normalized growth

OCCN1CCN(CCCN2c3ccccc3Sc3ccc(Cl)cc32)CC1
inactive: S. cerevisiae deletion strains, locus YJR075W, strain HOC1, stronger effect = lower value 1 | S. cerevisiae deletion strains, locus YKL009W, strain mrt4, stronger effect = lower value 0.982 | S. cerevisiae deletion strains, locus YKL068W, stronger effect = lower value 0.999 | S. cerevisiae deletion strains, locus YKL085W, strain MDH1 (second series), stronger effect = lower value 1 | S. cerevisiae deletion strains, locus YKL085W, strain MDH1, stronger effect = lower value 1 | S. cerevisiae deletion strains, locus YKL160W, strain elf1, stronger effect = lower value 0.996 | S. cerevisiae deletion strains, locus YKL190W, strain CNB1, stronger effect = lower value 1.01 | S. cerevisiae deletion strains, locus YKR001C, strain vps1, stronger effect = lower value 1.03 | S. cerevisiae deletion strains, locus YKR026C, strain gcn3, stronger effect = lower value 1 | S. cerevisiae deletion strains, locus YKR091W, strain srl3, stronger effect = lower value 1 | S. cerevisiae deletion strains, locus YLL001W, strain dnm1, stronger effect = lower value 1.01 | S. cerevisiae deletion strains, locus YLL026W, stronger effect = lower value 0.999 | S. cerevisiae deletion strains, locus YLL041C, strain sdh2, stronger effect = lower value 1 | S. cerevisiae deletion strains, locus YLR027C, strain aat2, stronger effect = lower value 1 | S. cerevisiae deletion strains, locus YLR039C, strain RIC1, stronger effect = lower value 1.24 | S. cerevisiae deletion strains, locus YLR058C, strain SHM2, stronger effect = lower value 1.01 | S. cerevisiae deletion strains, locus YLR102C, strain apc9, stronger effect = lower value 0.991 | S. cerevisiae deletion strains, locus YLR113W, strain HOG1, stronger effect = lower value 0.98 | S. cerevisiae deletion strains, locus YLR221C, strain rsa3, stronger effect = lower value 1 | S. cerevisiae deletion strains, locus YLR258W, strain gsy2, stronger effect = lower value 1 | S. cerevisiae deletion strains, locus YLR262C, strain YPT6 (second series), stronger effect = lower value 1.06 | S. cerevisiae deletion strains, locus YLR262C, strain YPT6, stronger effect = lower value 1.32 | S. cerevisiae deletion strains, locus YLR268W, strain sec22, stronger effect = lower value 0.935 | S. cerevisiae deletion strains, locus YLR320W, strain mms22, stronger effect = lower value 0.964 | S. cerevisiae deletion strains, locus YLR330W, strain CHS5, stronger effect = lower value 1.01 | S. cerevisiae deletion strains, locus YLR342W, strain FKS1 (second series), stronger effect = lower value 0.958 | S. cerevisiae deletion strains, locus YLR342W, strain FKS1, stronger effect = lower value 0.994 | S. cerevisiae deletion strains, locus YLR357W, strain rsc2, stronger effect = lower value 0.983 | S. cerevisiae deletion strains, locus YLR370C, strain arc18, stronger effect = lower value 1 | S. cerevisiae deletion strains, locus YLR371W, strain rom2, stronger effect = lower value 0.992 | S. cerevisiae deletion strains, locus YLR384C, strain iki3, stronger effect = lower value 1 | S. cerevisiae deletion strains, locus YLR418C, strain cdc73, stronger effect = lower value 0.894 | S. cerevisiae deletion strains, locus YML016C, strain PPZ1, stronger effect = lower value 1.02 | S. cerevisiae deletion strains, locus YML032C, strain rad52, stronger effect = lower value 0.961 | S. cerevisiae deletion strains, locus YML120C, strain ndi1, stronger effect = lower value 1 | S. cerevisiae deletion strains, locus YML124C, strain tub3, stronger effect = lower value 0.991 | S. cerevisiae deletion strains, locus YMR058W, strain fet3, stronger effect = lower value 0.995 | S. cerevisiae deletion strains, locus YMR078C, strain ctf18, stronger effect = lower value 0.986 | S. cerevisiae deletion strains, locus YMR125W, strain sto1, stronger effect = lower value 1.01 | S. cerevisiae deletion strains, locus YMR129W, stronger effect = lower value 1 | S. cerevisiae deletion strains, locus YMR205C, strain PFK2, stronger effect = lower value 0.977 | S. cerevisiae deletion strains, locus YMR223W, strain ubp8, stronger effect = lower value 0.984 | S. cerevisiae deletion strains, locus YMR231W, strain pep5, stronger effect = lower value 1 | S. cerevisiae deletion strains, locus YMR263W, strain SAP30, stronger effect = lower value 1 | S. cerevisiae deletion strains, locus YMR307W, strain GAS1, stronger effect = lower value 1.1 | S. cerevisiae deletion strains, locus YNL067W, strain RPL9B, stronger effect = lower value 0.989 | S. cerevisiae deletion strains, locus YNL071W, strain lat1, stronger effect = lower value 1.01 | S. cerevisiae deletion strains, locus YNL128W, strain TEP1, stronger effect = lower value 1 | S. cerevisiae deletion strains, locus YNL153C, strain GIM3, stronger effect = lower value 0.983 and 0.891 | S. cerevisiae deletion strains, locus YNL175C, strain NOP13, stronger effect = lower value 1.03 | S. cerevisiae deletion strains, locus YNL183C, strain NPR1, stronger effect = lower value 0.947 | S. cerevisiae deletion strains, locus YNL197C, strain WHI3, stronger effect = lower value 1.02 | S. cerevisiae deletion strains, locus YNL209W, strain ssb2, stronger effect = lower value 0.997 | S. cerevisiae deletion strains, locus YNL224C, strain SQS1, stronger effect = lower value 1.02 | S. cerevisiae deletion strains, locus YNL233W, strain BNI4, stronger effect = lower value 0.986 | S. cerevisiae deletion strains, locus YNL248C, strain rpa49, stronger effect = lower value 0.998 | S. cerevisiae deletion strains, locus YNL250W, strain rad50, stronger effect = lower value 0.985 | S. cerevisiae deletion strains, locus YNL271C, strain bni1, stronger effect = lower value 0.996 | S. cerevisiae deletion strains, locus YNL298W, strain CLA4, stronger effect = lower value 0.976 | S. cerevisiae deletion strains, locus YNL307C, strain MCK1, stronger effect = lower value 0.973 | S. cerevisiae deletion strains, locus YNL322C, strain KRE1 (second series), stronger effect = lower value 1 | S. cerevisiae deletion strains, locus YNL322C, strain KRE1, stronger effect = lower value 1.01 | S. cerevisiae deletion strains, locus YNR049C, strain mso1, stronger effect = lower value 1.01 | S. cerevisiae deletion strains, locus YNR052C, strain pop2, stronger effect = lower value 1 | S. cerevisiae deletion strains, locus YOL006C, strain TOP1, stronger effect = lower value 1.01 | S. cerevisiae deletion strains, locus YOL012C, strain htz1 0.889 | S. cerevisiae deletion strains, locus YOL147C, strain pex11, stronger effect = lower value 0.992 | S. cerevisiae deletion strains, locus YOR001W, strain rrp6, stronger effect = lower value 0.976 | S. cerevisiae deletion strains, locus YOR061W, strain CKA2, stronger effect = lower value 1.02 | S. cerevisiae deletion strains, locus YOR069W, strain VPS5, stronger effect = lower value 1.01 | S. cerevisiae deletion strains, locus YOR070C, strain gyp1, stronger effect = lower value 0.994 | S. cerevisiae deletion strains, locus YOR080W, strain dia2, stronger effect = lower value 1 | S. cerevisiae deletion strains, locus YOR083W, strain WHI5 (second series), stronger effect = lower value 0.973 | S. cerevisiae deletion strains, locus YOR083W, strain WHI5, stronger effect = lower value 0.991 | S. cerevisiae deletion strains, locus YOR106W, strain vam3, stronger effect = lower value 0.962 | S. cerevisiae deletion strains, locus YOR136W, strain idh2, stronger effect = lower value 0.998 | S. cerevisiae deletion strains, locus YOR144C, strain elg1, stronger effect = lower value 1 | S. cerevisiae deletion strains, locus YOR184W, strain ser1, stronger effect = lower value 0.985 | S. cerevisiae deletion strains, locus YOR231W, strain MKK1, stronger effect = lower value 0.997 | S. cerevisiae deletion strains, locus YOR265W, strain rbl2, stronger effect = lower value 0.998 | S. cerevisiae deletion strains, locus YOR270C, strain vph1, stronger effect = lower value 1.04 | S. cerevisiae deletion strains, locus YOR290C, strain snf2, stronger effect = lower value 0.968 | S. cerevisiae deletion strains, locus YOR316C, strain cot1, stronger effect = lower value 0.994 | S. cerevisiae deletion strains, locus YPL051W, strain arl3, stronger effect = lower value 0.975 | S. cerevisiae deletion strains, locus YPL055C, strain LGE1, stronger effect = lower value 0.99 | S. cerevisiae deletion strains, locus YPL078C, strain atp4, stronger effect = lower value 1 | S. cerevisiae deletion strains, locus YPL106C, strain sse1, stronger effect = lower value 1.03 | S. cerevisiae deletion strains, locus YPL240C, strain hsp82, stronger effect = lower value 0.995 | S. cerevisiae deletion strains, locus YPL241C, strain CIN2, stronger effect = lower value 1.02 | S. cerevisiae deletion strains, locus YPL256C, strain CLN2, stronger effect = lower value 1.01 | S. cerevisiae deletion strains, locus YPR119W, strain clb2, stronger effect = lower value 0.991 | S. cerevisiae deletion strains, locus YPR141C, strain kar3, stronger effect = lower value 0.996 | S. cerevisiae deletion strains, locus YPR163C, strain tif3, stronger effect = lower value 0.987 | S. cerevisiae deletion strains, locus YPR167C, strain met16, stronger effect = lower value 1 | S. cerevisiae deletion strains, strain wtn01, stronger effect = lower value 0.951 | S. cerevisiae strains, strain wild type, stronger effect = lower value 1.01
